Compound activity as filed in PubChem.
Compounds with a hit are over-represented: about 19% of the library has one in this group of screens.
TDP1 cell CPT: DT40-hTDP1 cell growth loss with CPT; hit rate 12% among 420,000; AID 686979; chicken DT40 Tdp1-/-;hTDP1 cells + 20 nM CPT, ATP luminescence, 48 h; Potency, µM (doses to about 46.2 µM), without a hit: top-dose activity change, negative = growth inhibition, most hits filed as inhibitors; also: potency is read from the fitted curve at half-maximal effect; % is scaled to controls: 0 for no effect and ±100 for the full control effect; nearly all actives have a fitted effect of over 55% in size
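Cell growth measured by CellTiter-Glo luminescence after a minimum 48 h, 37 C compound exposure with 20 nM CPT in Tdp1-knockout DT40 cells stably expressing hTDP1, seeded 400/well; qHTS titration format.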
HepG2 viability: HepG2 cytotoxicity, counter-screen for TGF-b inhibitors; HepG2 CAGA-GFP viability, ATP luminescence, 18 h; Potency, µM (titrated, usually from 46.1 µM), for the others: at the highest dose activity change, negative = cytotoxicity, usual class: cytotoxic; hit rate 0.76% among 410,000; also: potency is read from the fitted curve at half-maximal effect
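CellTiter-Glo luminescence gave cytotoxicity after 18 hours at 37 degrees C. The cells were HepG2 CAGA-GFP in 1% FBS DMEM, stimulated with 500 pg/mL TGF-beta after compound addition. %Activity was normalised to no-cell wells (complete cell-killing) and DMSO (no toxicity), and curves were fitted and classified.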
TDP1 cell noCPT: qHTS for Inhibitors of human tyrosyl-DNA phosphodiesterase 1 (TDP1): qHTS in cells in absence of CPT; DT40 Tdp1-/- hTDP1 cells, no CPT, ATP luminescence, 48 h; Potency, µM (doses to about 46.2 µM), without a hit: at the highest dose activity change, negative = growth inhibition, hits mostly inhibitors; hit rate 15% among 420,000; also: potency is read from the fitted curve at half-maximal effect; % is scaled to controls: 0 for no effect and ±100 for the full control effect; nearly all actives have a fitted effect of over 55% in size
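Luminescent ATP content (CellTiter-Glo) served as the growth readout. Knockout chicken DT40 cells expressing human TDP1 were exposed to compounds without camptothecin for a minimum 48 hr at 37 °C.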
IL1B secr inh: inflammasome signaling inhibition, IL-1 beta readout; THP-1 LPS/ATP IL-1B secretion, AlphaLISA, 16 h; stronger effect = lower value; activity change, % at 57.5 µM; hit rate 4.7% among 360,000; AID 743279; in the data active = activity change below about -50%; inconclusive = mostly about -30% to -49%; also: % is scaled to controls: 0 for no effect and ±100 for the full control effect
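Secreted IL-1B measured by AlphaLISA bead assay after 16 h compound exposure of THP-1 cells; compounds (final up to 57.5 uM) added 1 h before LPS (250 ng/mL) and ATP (1.25 mM) stimulation; lower signal means less secretion.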
TDP1 block: blocks human tyrosyl-DNA phosphodiesterase 1 | Q9NUW8 | recombinant TDP1, AlphaScreen DNA substrate cleavage | Potency, µM (titrated, usually from 130 µM), for inactives: top-dose activity change, negative = inhibition, most hits filed as inhibitors | hit rate 0.28% among 350,000 | AID 485290; also: potency is read from the fitted curve at half-maximal effect; % is scaled to controls: 0 for no effect and ±100 for the full control effect; nearly all actives have a fitted effect of over 40% in size
Target sequence (Q9NUW8 whole entry, looked up): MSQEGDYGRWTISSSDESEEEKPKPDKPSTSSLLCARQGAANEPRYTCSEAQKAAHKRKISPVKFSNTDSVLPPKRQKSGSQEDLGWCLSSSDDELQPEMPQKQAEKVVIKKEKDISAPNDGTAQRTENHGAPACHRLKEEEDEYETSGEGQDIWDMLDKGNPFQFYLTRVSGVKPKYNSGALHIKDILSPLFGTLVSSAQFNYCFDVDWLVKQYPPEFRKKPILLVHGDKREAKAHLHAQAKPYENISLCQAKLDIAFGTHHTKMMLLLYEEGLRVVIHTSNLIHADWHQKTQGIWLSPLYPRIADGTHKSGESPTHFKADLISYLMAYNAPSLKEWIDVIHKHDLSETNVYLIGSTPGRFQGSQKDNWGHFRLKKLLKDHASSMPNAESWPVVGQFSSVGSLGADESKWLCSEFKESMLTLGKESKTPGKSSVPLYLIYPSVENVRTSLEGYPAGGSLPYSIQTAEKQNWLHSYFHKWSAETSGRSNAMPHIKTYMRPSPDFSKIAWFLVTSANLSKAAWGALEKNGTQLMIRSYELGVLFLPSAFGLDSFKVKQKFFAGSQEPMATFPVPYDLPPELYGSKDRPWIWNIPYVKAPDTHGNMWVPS
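Recombinant human Tdp1 (E. coli-expressed, 1 nM final) preincubated with compounds 15 min at room temperature, then 5'-biotin/3'-phosphotyrosine-FITC DNA substrate (15 nM final) added for 5 min. AlphaScreen beads (10 ug/ml final) added 10 min; cleavage lowers signal.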
TGFb SMAD3 inh: inhibitors of TGF-b signaling | hit rate 1.2% among 410,000 | HepG2 CAGA-GFP TGF-b/SMAD3 reporter, GFP fluorescence, 18 h; TGF-beta stimulated, 500 pg/mL final | Potency, µM (titrated, usually from 46.1 µM), inactives show at the top dose activity, negative = inhibition, hits mostly inhibitors; also: potency is read from the fitted curve at half-maximal effect; % is scaled to controls: 0 for no effect and ±100 for the full control effect; nearly all actives have a fitted effect of over 65% in size
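HEPG2 CAGA-GFP, 1000 cells/well; 2 h settle, 37 C; cpd via pin tool; TGF-b 500 pg/mL final; 18 h, 37 C; GFP imaging ex488/em500-530; %Activity normalised to -TGF-b and +DMSO controls; CRC fit, curve class.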
Numbers without * were called inactive; i = inactive; ? = inconclusive; nt = no result given; [ ] = another dose, or the depositor's remark. Unless noted, calls follow the shape of the dose curve; as a rule, active = well fitted curve in the direction sought with a large enough effect; inconclusive = small, poorly fitted or top-dose-only effect, or another doubt; inactive = no such curve, though single readings can be large; an effect the other way counts as inactive or inconclusive.

SMILES | TDP1 cell CPT | HepG2 viability | TDP1 cell noCPT | IL1B secr inh | TDP1 block | TGFb SMAD3 inh
Cc1ccc(/C=N/Nc2ccnc3cc(Cl)ccc23)c(C)c1 | 6.5µM* | 14µM* | 12µM* | -77* | 8% | ?
Cc1ccc(S(=O)(=O)N2CCN(CCOc3c(Cl)cccc3Cl)CC2)cc1C | 21µM* | 1% | ? | -1 | 0% | ?
CC(=O)c1sc(-c2ccccn2)nc1C | nt | nt | nt | nt | 3% | nt
COc1cc(C2=NOC(C(=O)Nc3ccc(C)cc3)C2)cc(OC)c1OC (stereo unspecified) | 13µM* | -9% | 11µM* | 2 | 5% | -18%
Cc1ccc(-c2c3c(=O)n(C)c(=O)n(C)c3c3cnc4ccccc4n23)cc1 | -14% | 1% | -14% | nt | -1% | 9%
Cc1cccc(CN2CCN(C3CN(Cc4cn(Cc5ccccc5)nn4)S(=O)(=O)C3)CC2)c1 (stereo unspecified) | ? | nt | ? | 5 | nt | nt
c1ccc(C2NCCc3ccccc32)cc1 (stereo unspecified) | ? | -14% | 26µM* | -7 | 6% | -26%
COc1ccccc1-c1nc2c(c(SCc3ccc(F)cc3Cl)n1)Cc1c(CO)cnc(C)c1O2 | 1% | -8% | -5% | nt | -8% | 3%
CC(=O)Nc1ccc(OCc2ccccc2)cc1[N+](=O)[O-] | -13% | -2% | -20% | -13 | nt | 5%
Cc1ccc2nc(SCC(=O)N3c4ccccc4CC3C)c(C)cc2c1 (stereo unspecified) | 23µM* | -37% | 15µM* | -11 | -9% | 0%
CN(C)Cc1nc2ccccc2c(=O)n1Cc1nc(-c2cccc([N+](=O)[O-])c2)cs1 | 18µM* | -3% | 6.5µM* | -19 | 9% | -16%
Cc1ccnc(NC(=O)c2ccc(S(=O)(=O)c3ccccc3)cc2)c1 | -5% | -30% | ? | -8 | -5% | ?
Cc1cccc(OCCn2c(-c3ccc(Cl)cc3)nc3ccccc3c2=O)c1C | -12% | -12% | 10% | nt | nt | 9%
COC(=O)COc1ccc(S(=O)(=O)NCc2ccccn2)cc1 | -5% | -4% | -11% | 5 | 2% | -1%
CCC1=C(OC(=O)N(CC)CC)N2C(=O)OC(=NCC3CC3)[C@]2(Cc2ccccc2)[C@H]2C1=CC[C@H]1C(=O)N(CC)C(=O)[C@H]12 | 16µM* | -4% | 21µM* | ? | 8% | -12%
O=c1cc(CN2CCCC2)c2c(ccc3ccccc32)o1 | -3% | -9% | -4% | 8 | nt | -10%
CCOCCOC(=O)c1ccc2c(c1)N(Cc1ccccc1C#N)C(=O)c1ccccc1S2(=O)=O | ? | -26% | ? | nt | 3% | -38%
Nc1ccccc1C(=O)/C=C\c1ccc2c(c1)OCO2 | nt | nt | nt | nt | 11%[21 µM] | nt
Cc1nc2c3cc(Cl)ccc3n(CCN3CCOCC3)c2s1 | ? | -1% | 15µM* | -23 | 4% | 5%
O=C(CSc1nc2ccccc2c(=O)n1CCCN1CCOCC1)Nc1ccc(F)c(Cl)c1 | ? | -32% | ? | ? | 3% | -24%
CCn1c(-c2cc(-c3ccccc3)sc2N)n[nH]c1=S | ? | -46% | 8.2µM* | 11 | -1% | ?
Cc1ccc(CN2CCN(/N=C/c3cc(Br)cc(Br)c3O)CC2)cc1 | ? | -1% | 21µM* | -12 | -3% | -4%
